Laboratory results as given in PubChem BioAssay (EPA / NIEHS).
Active and inactive are the calls of the source. Rule for the calls: active = hit-call score of the fitted dose curve at least 0.9, where 1 is the maximum; inactive = score below 0.9.

The compounds below were run on Tumor necrosis factor (Homo sapiens) (UniProt P01375) (assay: BSK_LPS_TNFa: BioMAP Diversity Plus: LPS Assay for Tumour Necrosis Factor alpha (TNFa) Biomarker Activity (AID 2283085)). Conditions: primary human HUVEC with PBMC; actives raise or lower the signal.
Sequence of Tumor necrosis factor (Homo sapiens) (P01375 whole entry, looked up): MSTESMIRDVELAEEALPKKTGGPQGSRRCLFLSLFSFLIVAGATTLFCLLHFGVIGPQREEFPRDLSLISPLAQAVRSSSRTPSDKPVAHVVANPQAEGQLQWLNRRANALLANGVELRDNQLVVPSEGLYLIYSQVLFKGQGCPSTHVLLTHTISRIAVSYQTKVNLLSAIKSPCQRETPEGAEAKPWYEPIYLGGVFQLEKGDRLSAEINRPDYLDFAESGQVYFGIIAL
Procedure: BSK_LPS is a cell-based, multiplexed-readout assay that uses umbilical vein endothelium and peripheral blood mononuclear cells, a human vascular primary cell co-culture, with measurements taken at 24 hours after chemical dosing in a 96-well plate.BSK_LPS_TNFa is an assay component measured in the BSK_LPS assay. It measures TNF-a antibody related to regulation of gene expression using ELISA technology.Data from the assay component BSK_LPS_TNFa was analyzed into 1 assay endpoint. This assay endpoint, BSK_LPS_TNFa, was analyzed with bidirectional fitting relative to DMSO as the negative control and baseline of activity. Using a type of binding reporter, gain or loss-of-signal activity can be used to understand changes in the signaling as they relate to the gene TNF. Furthermore, this assay endpoint can be referred to as a primary readout, because this assay has produced multiple assay endpoints where this one serves a signaling function. To generalize the intended target to other relatable targets, this assay endpoint is annotated to the cytokine intended target family, where the subfamily is inflammatory factor.
The levels of cell surface (or secreted, indicated by the prefix "s") biomarker endpoints were measured by ELISA. Overt cytotoxicity to cells in confluent adherent cultures (all systems other than the BT system) was assessed by measuring total protein levels using sulforhodamine B (SRB) staining in parallel cultures at the time of biomarker measurements, indicated as SRB endpoints. For proliferation assays for adherent cell types, individual cell types are cultured at sub-confluence and relative cell numbers quantified by SRB staining at time points optimized for each system (48 h: 3C and CASM3C systems; 72 h: BT and HDF3CGF systems; 96 h: SAg system). SRB was performed by staining cells with 0.1% SRB after fixation with 10% TCA and reading wells at 560 nm.Viability and proliferation of PBMC (T cells) was quantified by Alamar Blue reduction for the SAg and BT systems. For PBMC viability (referred to as PBMC Cytotoxicity within the assay endpoint names), cells were plated (75,000/well in a 96-well plate) and then chemical samples added for 1 h before addition of activators, SEB and TSST-1 (20 ng/mL final concentration each). Cells were incubated for 90 h. Then, Alamar Blue (20 uL/well) (Invitrogen, Cat DAL1100) was added for 6 h, and the plates were read with a fluorescence microplate reader at 546/580 nm (excitation/emission). For PBMC proliferation, cells were plated and activated as above but incubated for only 16 h prior to addition of Alamar Blue. Plates were read after 6 h.
In the case of `Cc1cc(CCC(=O)OCCOCCOCCOC(=O)CCc2cc(C)c(O)c(C(C)(C)C)c2)cc(C(C)(C)C)c1O`, the outcome is reported as “inactive”. With `CC1(C)C2=CCCC(C)(C)[C@]23CC[C@H]1C3` the outcome was “inactive”. For `CCOC(=O)C(C#N)=C(c1ccccc1)c1ccccc1`, the outcome was “inactive”. With `CC(C)(C)CC(C)(C)c1ccc(OCCOCC[N+](C)(C)Cc2ccccc2)cc1` the AC50 was 8.89 µM (active). For `COc1ccc(CCN2CCC(Nc3nc4ccccc4n3Cc3ccc(F)cc3)CC2)cc1`, the outcome was “inactive”. In the case of `c1ccc2cc(Nc3ccc(Nc4ccc5ccccc5c4)cc3)ccc2c1`, the outcome is reported as “inactive”. `CCC(C)c1cc([N+](=O)[O-])cc([N+](=O)[O-])c1OC(=O)OC(C)C` (stereo not given) was tested, and the AC50 was 31.8 µM (active). In the case of `C=C(C)C(=O)OCC(CC)(COC(=O)C(=C)C)COC(=O)C(=C)C`, the outcome is reported as “inactive”. For `CC(C=O)Cc1ccc(C(C)(C)C)cc1` (stereo not given), the outcome was “inactive”. For `C=C(C)C(=O)OCCOCCOCCOC(=O)C(=C)C`, the outcome was “inactive”. `CC(=O)Nc1ccc(C(=O)CCl)cc1` was tested, and the AC50 was 4.58 µM (active). With `CCCCCCC(CO)CCCC` (stereo not given) the outcome was “inactive”. With `Oc1c(Cl)cc(Cl)c(Cl)c1Cc1c(O)c(Cl)cc(Cl)c1Cl` the AC50 was 20 µM (active). For `COc1cc(Cl)c(OC)cc1N`, the outcome was “inactive”. In the case of `C=C(C)C(=O)OCCOCCOCCOCCOC(=O)C(=C)C`, the outcome is reported as “inactive”. With `CC(=O)C1(C)CC2=C(CCCC2(C)C)CC1C` (stereo not given) the outcome was “inactive”. `c1ccc(CCc2ccccc2)cc1` was tested, and the outcome was “inactive”. For `Clc1cc(Cl)c(-c2c(Cl)c(Cl)cc(Cl)c2Cl)cc1Cl`, the outcome was “inactive”. In the case of `O=C1OC[C@H](Cc2cccc(O)c2)[C@H]1Cc1cccc(O)c1`, the outcome is reported as “inactive”. With `CS(=O)(=O)c1ccc(C2=C(c3ccccc3)C(=O)OC2)cc1` the outcome was “inactive”. With `O=C1c2ccccc2C(=O)c2c(O)ccc(O)c21` the AC50 was 1.21 µM (active). With `C=CC(C)(O)CCC=C(C)C` (stereo not given) the outcome was “inactive”. `c1ccc(Oc2ccccc2)cc1` was tested, and the outcome was “inactive”. `CCCCN(CCCC)C(=O)N(CCCC)CCCC` was tested, and the AC50 was 9.7 µM (active). In the case of `CS(=O)(=O)OCCCCOS(C)(=O)=O`, the outcome is reported as “inactive”. `IC(I)I` was tested, and the outcome was “inactive”. For `CN(c1nccc(=O)[nH]1)C1CCN(c2nc3ccccc3n2Cc2ccc(F)cc2)CC1`, the outcome was “inactive”. `COc1ccc(OC)c(N=Nc2c(O)ccc3ccccc23)c1` was tested, and the AC50 was 20 µM (active). With `CC(CN=Cc1ccccc1O)N=Cc1ccccc1O` (stereo not given) the outcome was “inactive”. For `CC(C)(N=C=O)c1cccc(C(C)(C)N=C=O)c1`, the outcome was “inactive”. For `CC=Cc1ccc(OCC)c(O)c1`, the outcome was “inactive”. In the case of `C1=CC2C3C=CC(C3)C2C1` (stereo not given), the outcome is reported as “inactive”. In the case of `CN(C)C(=O)Nc1ccc(Oc2ccc(Cl)cc2)cc1`, the outcome is reported as “inactive”. In the case of `O=C1OC2(c3ccccc31)c1ccc(O)c(Br)c1Oc1c2ccc(O)c1Br`, the outcome is reported as “inactive”. `C[C@@H]1CCN(C(=O)[C@H](CCCN=C(N)N)NS(=O)(=O)c2cccc3c2NC[C@H](C)C3)[C@@H](C(=O)O)C1` was tested, and the outcome was “inactive”. With `O=C(Nc1ccc2c(O)c(N=Nc3ccc(N=Nc4ccc(S(=O)(=O)O)cc4)cc3)c(S(=O)(=O)O)cc2c1)c1ccccc1` the outcome was “inactive”. For `CSCCC=O`, the outcome was “inactive”. For `O=CN1CCOCC1`, the outcome was “inactive”. `CCN(CC)C(=O)N(CC)CC` was tested, and the outcome was “inactive”. For `CC(=O)c1c(C)c([N+](=O)[O-])c(C(C)(C)C)c([N+](=O)[O-])c1C`, the outcome was “inactive”.
